TDP-43 yeast inh – qHTS of TDP-43 Inhibitors. TDP-43 expressing yeast growth rescue, BacTiter-Glo, 24 h. actives 1.8% (n = 410,000). Potency, µM (top dose mostly 46.1 µM), actives largely listed as activators; further: nearly all actives have a fitted effect of over 50% in size
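Luminescence from BacTiter-Glo reports growth of TDP-43-expressing yeast after 24 hr at 30 deg C with compound. Cells were raffinose-pregrown to mid-log, then seeded in galactose medium at OD600=0.02.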
Abeta rescue – qHTS for compounds that reverse cellular toxicity of Amyloid beta (A-beta) peptide in yeast: Primary Screen; actives 0.063% (n = 410,000); AID 1347071, 2019; yeast expressing A-beta42, growth rescue, OD600, 48 h; response scale: 0% DMSO, 100% iron-clioquinol control; Potency, µM (series often up to 46.1 µM), usual class: activators; further: nearly all actives have a fitted effect of over 55% in size
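Yeast A-beta toxicity model in growth medium with pinned compounds, 48 h at 30 C; growth read as absorbance at 600 nm. Normalized to FeCl3/clioquinol equimolar mix (positive) and DMSO (negative).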
aSyn yeast inh – qHTS of alpha-syn Inhibitors; Yeast expressing alpha-synuclein, growth rescue, BacTiter-Glo, 24 h; Potency, µM (series often up to 46.1 µM), most hits filed as activators; actives 0.14% (n = 370,000); AID 652106, 2013; further: nearly all actives have a fitted effect of over 65% in size
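Galactose-induced alpha-syn yeast (OD600=0.02, raffinose-pregrown) + pinned cpd, 24 hr, 30 deg C; growth by BacTiter-Glo luminescence. Growth restoration scores as activation.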
FUS suppressor – qHTS for Suppressors of FUS Proteinopathy: Primary screen using FUS-linked yeast assay | Potency, µM (titrated, usually from 76.6 µM), usual class: activators | AID 1347120, 2019 | S. cerevisiae FUS-expressing, growth rescue, OD600, 24 h | actives 0.24% (n = 390,000); further: nearly all actives have a fitted effect of over 55% in size
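Absorbance at 600 nm, taken 24hr after compound addition, measured rescue of FUS-yeast growth at 30C. Induction used 2% galactose with seeding at OD 0.005. Controls: CP55940 from 92uM final, DMSO only.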
Hits are given with their value; - = inactive; ? = inconclusive; . = no result shown; [ ] = another dose, or the depositor's remark. Hits are enriched below; roughly 2.1% of the tested compounds scored in any of these assays. The call rests on the fitted dose curve; in most records, active means well fitted curve in the direction sought with a large enough effect; inconclusive means small, poorly fitted or top-dose-only effect, or another doubt; inactive means no such curve, though single readings can be large; an effect the other way counts as inactive or inconclusive.

SMILES	TDP-43 yeast inh	Abeta rescue	aSyn yeast inh	FUS suppressor
Cc1cc(Nc2nnnn2-c2ccccc2)n(-c2ccccc2)n1	-	-	-	-
O=C(Nc1ccc(Br)cc1)c1ccc(F)c(S(=O)(=O)N2CCc3ccccc32)c1	-	-	.	-
CC1(Cc2ccc(Cl)cc2)C(=O)Nc2c(Cl)cccc21 (configuration not stated)	?	-	5µM	-
COc1ccc(CN2C(=O)[C@@](O)(c3cccn3C)c3cc(Br)ccc32)cc1	.	.	.	-
Cc1cccc(-c2c(NC(=O)c3ccco3)oc3c(C)cccc3c2=O)c1	-	-	-	-
O=C(Nc1nccs1)c1ccc(COc2ccccc2)o1	-	-	-	-
O=C(O)CCCCCN1C(=O)C(O)=C(C(=O)/C=C/c2ccccc2)C1c1ccc2c(c1)OCO2 (configuration not stated)	-	-	-	35µM
C#CCNC(=O)C[C@@H]1C[C@@]2(C(=O)OCC)CCCC=C2N(CCCCCCCC)C1=O	13µM	-	?	10µM
C=CCN1C(=O)[C@H](CC(=O)NCc2cccs2)[C@@]2(C(=O)OCC)CCCC=C12	.	.	.	-
CCCC(=O)c1ccc(N2CCN(C(=O)c3ccccc3Br)CC2)c(F)c1	22µM	-	-	-
C=CCNC(=O)/C(C#N)=C/c1cc(Br)ccc1OC	11µM	-	-	-
Cc1ccc(-c2noc(-c3ccc(N4CCCC4)c([N+](=O)[O-])c3)n2)cc1	-	-	.	-
CC1(C(=O)NCc2ccccc2)Cc2c(-c3ccc4c(c3)OCO4)ccnc2O1 (configuration not stated)	18µM	-	-	-
Nc1ccccc1SC(CC(=O)c1ccccc1)c1cccc([N+](=O)[O-])c1 (configuration not stated)	25µM	-	-	-
Cc1ccc(C2=CC(c3ccccc3C)n3c(nc4ccccc43)N2)cc1 (configuration not stated)	10µM	-	.	-
O=C(c1cc(-c2ccccc2)on1)N1CCC(Oc2cccnc2)CC1	.	.	.	-
CC(C)Cn1cc(C(=O)N2CCN(c3cccc(Cl)c3)CC2)c2c3ccccc3n(C)c2c1=O	-	-	.	35µM
COc1cccc(C(=O)N2CCC(c3nc4ccccc4s3)CC2)c1	-	-	.	-
COc1cc(-c2cc(=O)c3c(O)c(OC)c(OC)c(OC)c3o2)cc(OC)c1OC	-	-	25µM	-
COc1ccc(C(=O)n2nc(-c3ccco3)nc2NCc2cccs2)cc1	-[9.22 µM]	-	.	-
CC1(C(=O)NS(=O)(=O)c2ccccc2Cl)CCN1C(=O)C1(c2ccc(Cl)cc2)CC1 (configuration not stated)	35µM	-	-	-
N#CC1=C2SCN(Cc3ccco3)CN2C(=O)CC1c1ccc(Cl)cc1 (configuration not stated)	-	-	-	20µM
COC(=O)c1sccc1NC(=O)Nc1ccccc1Cl	11.2µM	-	-	-
Cc1ccccc1NC(=O)c1ccc(F)c(S(=O)(=O)N2CCN(c3ccccn3)CC2)c1	-	-	-	-
Cc1nn(C)cc1CN(C)C(=O)CC12CC3CC(CC(C3)C1)C2	22µM	-	-	.
SMILES	TDP-43 yeast inh	Abeta rescue	aSyn yeast inh	FUS suppressor
O=C(c1cc(COc2ccc(F)cc2Cl)on1)N1CCN(C2CCCC2)CC1	-	-	-	-
CCOC(=O)[C@]12CCCCC/C=C\1N(Cc1ccc(OC)cc1)C(=O)[C@H]2CC(=O)NCCCOC	.	.	.	-
CC(=O)Nc1ccc(/C=C/COC(C)=O)cc1C	.	.	.	-
O=c1[nH]c2c(-c3nc(-c4ccc(Cl)cc4)cs3)c(O)cn2c2ccccc12	.	.	-	.
CN(C(=O)[C@@H]1CC=C[C@@H]2CCN(C3CCCCC3)C(=O)[C@@H]21)c1ccccc1	.	.	.	-
Cc1cccc(N(C)S(=O)(=O)c2nnc(NC(=O)C(C)Oc3ccccc3)s2)c1 (configuration not stated)	-	-	.	-
CCCn1c(=S)[nH]c2cc(Cl)ccc21	?	?	-	-
Cc1nn(C)c(C(=O)Nc2ccn(Cc3c(F)c(F)cc(F)c3F)n2)c1[N+](=O)[O-]	7.94µM	-	-	.
COc1ccc(-c2nnc(SCc3c(F)cccc3F)n2N)cc1	.	.	.	-
CCCC/C=C1/[C@@H](CC)N(Cc2ccc(OC)cc2OC)C2=N[C@@H](c3ccccc3)CC(=O)N21	.	.	.	-
O=C(Nc1nc2ccccc2s1)C1CCCO1 (configuration not stated)	-	-	-	-
O=C1CCC[C@H]2C[C@H](NCc3cccnc3)CC[C@]23CCCN13	.	.	.	-
CCc1ccc(NC(=O)COC(=O)c2ccccc2OCC(=O)N(C)C)cc1	.	.	-	.
Cc1cccc(NNC(=S)Nc2ccccc2)c1	-	-	-	-
Cc1ccccc1C(=O)Nc1sc2c(c1C(=O)N1CCCCC1)CCC(C)C2 (configuration not stated)	17.8µM	-	.	-
COc1cccc(-c2cnc3c(NC=O)cc(-c4cc(OC)c(OC)c(OC)c4)cn23)c1	?	-	-	28µM
Cc1cc2ncn(-c3nnnn3-c3ccccc3)c2cc1C	18µM	-	-	-
Fc1ccc(C(NCCc2ccc(Cl)cc2)c2nnc(-c3ccccc3Cl)o2)cc1 (configuration not stated)	32µM	-	.	-
O=C(Nc1ccccc1N1CCOCC1)c1cc2c(s1)CCCCC2	7.9µM	-	-	-
Cc1oc(-c2cccc(Cl)c2)nc1CSCC(=O)NCc1ccccc1Cl	22.4µM	-	.	-
Cc1ccc(O)c(N=Nc2ccccc2)n1	11µM	-	-	-
CC1(Cc2ccc3c(c2)OCO3)C(=O)Nc2c(Cl)ccc(Cl)c21 (configuration not stated)	?	-	22µM	-
CCCC(=O)N1CCN(c2nc3ccc(CC)cc3s2)CC1	?	-	-	-
CN(C)S(=O)(=O)Oc1ccsc1C(=O)Nc1ccc(Cl)c(Cl)c1	22µM	-	-	-
Cc1ccc(N2CCN(C(=O)c3c(C)oc4ncnc(N5CCOCC5)c34)CC2)c(C)c1	?	-	.	-
SMILES	TDP-43 yeast inh	Abeta rescue	aSyn yeast inh	FUS suppressor
COc1ccc(CCC(=O)NCCOc2ccc(Cl)cc2)cc1	8.91µM	-	-	-
c1ccc(Cc2nn3c(Cn4nnc5ccccc54)nnc3s2)cc1	-	-	-	-
COc1ccc(/C=C/S(=O)(=O)NC2CCCC2)c(CNC(=O)OC(C)(C)C)c1	.	.	.	-
O=C(Nc1c(Cl)cccc1Cl)c1cc(-c2ccc3c(c2)OCO3)on1	-	-	.	-
C=C(C)[C@@H]1C2=CC(C(=O)OC)=C(C[C@@H](C(=C)C)[C@H]3O[C@H]3C3=C[C@H]1OC3=O)O2	.	.	-	.
C=CCn1c(SCc2c(F)cccc2Cl)nnc1-c1ccco1	12.6µM	-	-	-
COc1ccc(N2CCN(C(=O)c3ccc4c(=O)n5c(nc4c3)CCCCC5)CC2)cc1	-	-	-	-
O=C(NCCc1csc(-c2cccc(F)c2)n1)c1ccccc1C(F)(F)F	17.8µM	-	.	-
COCc1ccccc1C1=CC(=O)C[C@H](c2ccc(OC)cc2)C1	11µM	-	-	-
COc1ccc(C2=CC(=O)CC(c3ccc(F)cc3)C2)cc1 (configuration not stated)	16µM	-	-	-
CCCCN(C)C(=O)c1ccc2c(c1)N(Cc1cccc(F)c1)C(=O)c1ccccc1S2	22.4µM	-	.	?

Screens from PubChem BioAssay.
